D1 antag – blocks dopamine activation of the human D1 receptor | P21728 | HEK293 TREx D1 cells, calcium flux, dopamine EC80; active compounds read low | activity change, negative = inhibition, % at 10 µM | 360,000 compounds, 3.2% hits; in the data active = activity change below about -30%; note: % is set by controls: 0 for no effect and ±100 for the full control effect
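HEK293 T-REx cells expressing inducible, force-coupled D1 receptor; no-wash Ca dye, 30–90 min RT. Cmpd → 180 s read at 1 Hz → EC80 DA → 180 s read.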
D1 agonist – agonists of human D1 dopamine receptor; HEK293 T-REx D1 cells, calcium flux, agonist mode; AID 504660; 360,000 compounds, 1% hits; activation, % at 2 µM; P21728; note: 0% is about no effect
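Inducible HEK293 T-REx D1 cells, force-coupled to calcium signalling, were plated at 4000 cells/well with tetracycline and held overnight at 30 C. After no-wash calcium dye loading, compound-evoked calcium rise over 180 s flagged agonists.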
TRHR agonist – activates the human TRH receptor. P34981. 360,000 compounds, 0.18% hits. activation, % at 2 µM. TRHR cells, calcium flux fluo-8, FDSS agonist mode. AID 493084; note: 0% is about no effect
Target sequence (P34981 whole entry, looked up): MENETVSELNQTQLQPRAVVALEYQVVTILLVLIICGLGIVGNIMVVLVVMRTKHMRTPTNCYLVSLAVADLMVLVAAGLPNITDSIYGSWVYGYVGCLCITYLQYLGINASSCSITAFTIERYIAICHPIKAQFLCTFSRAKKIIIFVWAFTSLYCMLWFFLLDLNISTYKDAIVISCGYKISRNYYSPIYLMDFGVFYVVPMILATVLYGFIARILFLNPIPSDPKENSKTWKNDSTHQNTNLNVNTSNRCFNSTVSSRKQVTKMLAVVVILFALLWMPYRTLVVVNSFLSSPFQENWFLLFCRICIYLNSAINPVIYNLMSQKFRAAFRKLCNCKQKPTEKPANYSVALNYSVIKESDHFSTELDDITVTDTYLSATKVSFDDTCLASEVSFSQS
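Read-out: compound-evoked intracellular calcium rise in TRHR cells, fluo-8 dye, kinetic FDSS fluorescence at 1 s/cycle following a 10-cycle baseline. Cells cultured overnight before dye loading (30 min–1.5 h, RT).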
D1 PAM – potentiators of human D1 dopamine receptor | potentiation, % at 10 µM | HEK293 TREx D1 cells, calcium flux, dopamine EC20 potentiation | 360,000 compounds, 0.036% hits; in the data active = potentiation above about 30%; note: 0% is about no effect
TRHR enhancer – TRH receptor (human) allosteric enhancement; P34981; TRHR cells, fluo-8 calcium fluorescence, EC20 TRH enhancement; enhancement, % at 2 µM; 360,000 compounds, 0.66% hits; in the data active = enhancement above about 30%; note: 0% is about no effect
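TRHR-expressing cells loaded with fluo-8 calcium dye were read kinetically (ex 480/em 530) during compound addition, then stimulated with an EC20 of TRH (10 nM final). Enhancement of the Gq-mediated intracellular calcium response was scored.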
Numbers without * were called inactive; / = not tested or not shown; ! = not confirmed by another sample. In the library only some 4.7% were active in any assay of this set; here they are far more common. Cut-off read from the data, not from the text of the source, unless noted: active = activation above about 30%; inactive = the rest.

SMILES | D1 antag | D1 agonist | TRHR agonist | D1 PAM | TRHR enhancer
O=C(CCc1ccccc1)NC1CC(=O)N(c2cccc(F)c2)C1 (stereo unspecified) | / | -1 | 0 | 1 | 37*
CN(C)S(=O)(=O)c1ccc2c(c1)/C(=C/c1cc3c([nH]1)CCCC3)C(=O)N2 | -28 | 171* | 69* | 0 | -2
COc1cc(C)c(C(C)C)cc1S(=O)(=O)N1CCN(C)CC1 | -46* | 1 | 0 | -9 | -6
Cc1cc(C)c(S(=O)(=O)Nc2ccc(C(N)=O)cc2)c(C)c1 | -43* | 2 | 0 | -2 | 1
COc1ccccc1C(=O)c1cn(CC(=O)Nc2ccccc2F)c2nc(C)ccc2c1=O | 8 | 1 | 0 | -3 | -3
N#Cc1ccccc1S(=O)(=O)N1CCN(C(=O)[C@H](Cc2ccccc2)NC(=O)c2ccco2)CC1 | -34* | 0 | 1 | -10 | 2
Cc1ccc(Cn2cc(CCC(=O)NC3CCCCC3)c3ccccc32)cc1 | 1 | 0 | 0 | 1 | 2
CC1CCCN(C(=O)Cn2c(=O)oc3cc(S(=O)(=O)N4CCCCC4)ccc32)C1 (stereo unspecified) | 27 | 1 | 0 | 4 | -3
COc1ccccc1Oc1ccc2c(c1)C(=O)N(c1cccc3ncccc13)C2=O | -35* | 15 | 0 | -6 | -7
O=C(C1CCC(Cn2c(=O)c3sccc3n(Cc3cccc(F)c3)c2=O)CC1)N1CCOCC1 (stereo unspecified) | -5 | 4 | 0 | 1 | 7
Cc1ccc(-c2nn(CC(=O)O)c(=O)c3ccccc23)cc1 | -6 | -2 | 0 | -4 | -3
O=C(CN1CCCCCCC1)N/N=C/c1ccccc1F | -39* | -1 | -1 | -5 | 4
COc1cc(CNCCc2ccc(S(N)(=O)=O)cc2)ccc1OCC(=O)NC(C)(C)C | 7 | 2 | 1 | 0 | 6
Cc1ccc(C)c(Nc2nc(-c3cccnc3)cs2)c1 | -39* | 2 | 3 | -7 | 4
COc1cc2oc3ccccc3c2cc1N(CC(=O)N(C)C)S(=O)(=O)c1ccccc1 | -5 | 1 | 1 | 0 | -7
CCCn1c(SCC(=O)Nc2ccc(OC)cc2[N+](=O)[O-])n[nH]c1=O | -46* | 0 | -1 | -15 | 4
COc1ccc(CN(C(=O)c2nsc(Cl)c2Cl)C(C(=O)NC2CCCC2)c2ccc(C)cc2)cc1 (stereo unspecified) | -10 | 6 | 0 | -12 | 37*
CCOC(=O)c1nc(NCc2ccc(Cl)cc2)c2c(C)noc2n1 | -49* | 2 | -1 | -1 | 0
CC(C)NS(=O)(=O)c1ccc2nc(NC(=O)c3cncc(Br)c3)sc2c1 | -52* | 2 | 0 | 1 | 0
CCc1nc2ccccc2n2c(-c3ccc(C)cc3)c3c(=O)n(C)c(=O)n(C)c3c12 | -17 | 2 | 0 | -1 | -4
CC(C)N1C(=O)S/C(=C\c2ccc(-c3ccc(Cl)c(C(=O)O)c3)o2)C1=O | 5 | 2 | -2 | -4 | 5
Cn1cc(C(=O)N2CCN(c3cccc(C(F)(F)F)c3)CC2)c2c3ccccc3n(C)c2c1=O | 16 | -1 | -1 | -1 | 3
Cc1ccc(C)c(NC(=O)CN2C(=O)CCc3ccccc32)c1 | -7 | -1 | 0 | 2 | 2
CCN1C(=O)/C(=C/C=C2/CCCN2C)OC1=S | -9 | 30* | 14 | -4 | -4
CN(C)/C=C1\SC(=S)N(c2ccc(F)cc2)C1=O | -4 | 13 | 3 | -2 | 23
SMILES | D1 antag | D1 agonist | TRHR agonist | D1 PAM | TRHR enhancer
CN(C)S(=O)(=O)c1ccc2c(c1)C(=O)c1cc(S(=O)(=O)N(C)C)ccc1CC2 | / | -1 | 0 | -5 | -6
Cc1ccccc1C(=O)NNC(=S)NC(=O)c1ccc(Cl)cc1Cl | -52* | 158* | 45* | 16 | -5
CCOC(=O)c1ccc(NC(=O)NCc2ccccc2)cc1 | -9 | 7 | 0 | -6 | -10
Cc1nc(N2CCCC2)c2c(C(=O)N3CCN(c4cc(Cl)ccc4C)CC3)c(C)oc2n1 | 3 | -1 | 0 | 3 | -12
COC(=O)c1sccc1NC(=O)Nc1ccc(C(C)=O)cc1 | -33* | -1 | 0 | 0 | -2
Cc1ccc(C)c(N2CCN(S(=O)(=O)c3ccc(-c4coc(C)n4)cc3)CC2)c1 | -3 | 0 | 0 | -4 | 6
CC(C)C[C@H]1CN=C(Nc2ccccc2)N1CC1CCC(C(C)(C)C)CC1 (stereo partly specified) | 21 | 70* | 0 | 3 | 21
CNc1nc(N)nc(-c2cc(Cl)ccc2OC)n1 | -30* | -1 | 0 | 0 | 0
COc1ccc(C(=O)NC2CC2)cc1OC1CCN(Cc2ccc(F)cc2F)CC1 | -19 | 1 | 0 | -17 | 5
Cc1ccc2nc(CN3CCN(C(=O)Nc4ccc(F)cc4)CC3)oc2c1 | -3 | -1 | 0 | -1 | -5
CCC1(c2ccc(F)cc2)NC(=O)N(CC(=O)N(CCC#N)c2ccccc2)C1=O (stereo unspecified) | 13 | 12 | 0 | -3 | 31*
O=C(COC(=O)CNC(=O)c1ccccc1F)Nc1cccc(S(=O)(=O)N2CCCCCC2)c1 | -9 | 6 | 0 | -4 | -4
CCOC(=O)Cn1c(=O)n(C2CCCCC2)c2nc(-c3cccc(C)c3)nc(C(N)=O)c21 | -86* | 2 | 0 | -1 | 20
CN(Cc1ccccc1)C(=O)C(=O)Nc1ccc2nc3n(c(=O)c2c1)CCCCC3 | -7 | 3 | -1 | 0 | 10
Cc1cccc2c1-c1sc(C(=O)N(C)c3cccc(Cl)c3)cc1CO2 | 20 | 7 | -1 | -4 | 6
CCOc1cc(N2CCOCC2)c(OCC)cc1NC(=O)C1CCCC1 | 9 | 5 | 0 | -4 | 27
Cn1nc(-c2ccccc2)c(C#N)c1Sc1cccc(Cl)c1 | -22 | 88* | -2 | -4 | 15
CCOCCCN(Cc1ccco1)S(=O)(=O)c1csc(C(N)=O)c1 | -50* | 1 | 0 | -9 | -2
O=C(OCc1ccccc1Cl)c1ccc(-c2nnn(Cc3ccccc3Cl)n2)cc1 | -6 | -1 | 1 | -3 | 0
O=C1CCCC2=C1C(c1ccc(O)cc1)c1c(ccc3ccccc13)N2 (stereo unspecified) | -53* | 1 | 2 | -13 | 2
COc1ccc(-c2cc(C)no2)cc1S(=O)(=O)N1CCN(c2ccc(C(C)=O)cc2)CC1 | 6 | 2 | 0 | -5 | 2
Cc1ccccc1CN1CCCN(CC(=O)Nc2ccc3c(c2)OCCO3)S1(=O)=O | 12 | 4 | -1 | 0 | 11
N#Cc1nc(-c2ccccc2F)oc1NC1CCCCC1 | -34* | 1 | -1 | / | 7
Cc1ccc(NC(=O)Cn2ccsc2=N)cc1S(=O)(=O)N(C)C | -7 | 3 | 0 | -5 | 1
CCc1nn(CC(=O)NCCCN(C)Cc2ccccc2)c(=O)c2cc3sc(C)cc3n12 | -37* | 3 | -1 | 3 | 2
Cc1onc(-c2ccccc2Cl)c1C(=O)OCn1nnc2ccccc2c1=O | -50* | 2 | 1 | -7 | 1

Screening data as filed in PubChem BioAssay.
